Assay outcomes as filed in PubChem.
BAZ2B block: blocks human BAZ2B. Q9UIF8. AlphaScreen BAZ2B-H3K14Ac peptide displacement. Potency, µM (titrated, usually from 114 µM), hits mostly inhibitors. actives 4.4% (n = 360,000). AID 504333; further: nearly all actives have a fitted effect of over 60% in size
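AlphaScreen luminescence quantifies BAZ2B engagement of H3K14Ac peptide; the protein and biotinylated peptide are both at 50 nM final, buffer PBS pH 7.4 with 0.01% Tween-20, all steps at room temperature.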
JMJD2A Tudor inh: inhibitors of human JMJD2A Tudor domain | O75164 | AlphaScreen JMJD2A-Tudor / H3K4me3 peptide binding | Potency, µM (series often up to 114 µM), hits mostly inhibitors | actives 4.4% (n = 390,000) | AID 504339; further: nearly all actives have a fitted effect of over 50% in size
KDM4E inh: inhibitors of human JMJD2E histone demethylase | JMJD2E catalytic domain, FDH-coupled NADH fluorescence (FDH is formaldehyde dehydrogenase) | Potency, µM (highest dose often 57.1 µM), actives largely listed as inhibitors | actives 1.6% (n = 230,000); active means well fitted inhibition curve with a large enough effect, not every such curve was filed as active; inconclusive means small, poorly fitted or top-dose-only effect, or another doubt; inactive means no such curve, though single readings can be large or run the other way; further: nearly all actives have a fitted effect of over 50% in size
Target sequence (B2RXH2 1-337 limits assumed): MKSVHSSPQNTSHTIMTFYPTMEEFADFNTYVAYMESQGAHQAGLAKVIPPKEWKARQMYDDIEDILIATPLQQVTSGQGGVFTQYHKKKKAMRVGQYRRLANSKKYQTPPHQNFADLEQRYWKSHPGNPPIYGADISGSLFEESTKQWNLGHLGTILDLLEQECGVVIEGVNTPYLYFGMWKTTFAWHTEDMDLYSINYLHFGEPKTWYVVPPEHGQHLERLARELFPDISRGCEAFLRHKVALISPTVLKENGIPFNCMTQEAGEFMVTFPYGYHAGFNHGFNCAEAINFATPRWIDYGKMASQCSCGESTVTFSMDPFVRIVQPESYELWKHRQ
PI5P4K alpha inh: inhibitors of human PI5P4K alpha; PI5P4Kalpha enzyme, ADP-Glo luminescence, 60 min; hits give low values; max response, %; actives 1.2% (n = 330,000); active means max response of -50% or lower; inconclusive means between -30% and -50%; inactive means -30% or higher; further: value at the top dose of about 77 µM
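qHTS, 1536-well: enzyme/substrate mix, compound by pin tool, 5 microM ATP final; RT 60 min; ADP-Glo reagents 1 (45 min) then 2 (30 min); luminescence.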
HP1b binding inh: inhibitors of HP1-beta chromodomain binding to methylated histone tails. P83916. AlphaScreen HP1-beta / biotin-H3K9me3 peptide binding. Potency, µM (series often up to 114 µM), most hits filed as inhibitors. actives 0.56% (n = 390,000). AID 540317; further: nearly all actives have a fitted effect of over 70% in size
Target sequence (P83916 whole entry, looked up): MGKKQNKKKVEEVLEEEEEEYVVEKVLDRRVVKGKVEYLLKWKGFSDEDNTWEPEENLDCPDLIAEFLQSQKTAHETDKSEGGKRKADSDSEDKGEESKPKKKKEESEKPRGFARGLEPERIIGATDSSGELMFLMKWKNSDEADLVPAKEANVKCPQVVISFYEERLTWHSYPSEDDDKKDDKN
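AlphaScreen: HP1-beta (50 nM) preformed 30 min with biotin-H3(1-18)K9me3 peptide (50 nM) in PBS pH 7.4, 0.01% Tween-20. Compound added for 30 min at RT, then streptavidin donor/nickel chelate acceptor beads (10 ug/mL) for 30 min.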
L3MBTL1 inh: blocks human L3MBTL1; Q9Y468; AlphaScreen L3MBTL1–H3K9me1 peptide binding; Potency, µM (titrated, usually from 57.1 µM), actives largely listed as inhibitors; actives 0.66% (n = 230,000); further: nearly all actives have a fitted effect of over 60% in size
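First, the protein-peptide complex forms for 30 min at room temperature (L3MBTL1 50 nM, biotinylated H3K9me1 peptide 75 nM). Next, compounds are pin-transferred and incubated 30 min. Finally, AlphaScreen beads are added and read after 30 min.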
Large screens that a line does not name were inactive. In the library only some 5.7% were active in any assay of this set; here they are far more common. Unless noted, the call rests on the fitted dose curve; in most records, active means well fitted inhibition curve with a large enough effect; inconclusive means small, poorly fitted or top-dose-only effect; inactive means no such curve, though single readings can be large or run the other way.

COc1ccc2ccc3c(c2c1)N=C[C@]1(O3)N(C)c2ccccc2C1(C)C	BAZ2B block 50µM, KDM4E inh 11µM, PI5P4K alpha inh inconclusive, HP1b binding inh inconclusive
CCOC(=O)Nc1ccc2c(c1)N(CCCN(C)C)c1ccccc1CC2	JMJD2A Tudor inh inconclusive (no result: KDM4E inh)
O=C(Sc1n[nH]c(=O)[nH]c1=O)c1ccccc1	JMJD2A Tudor inh 7.1µM, PI5P4K alpha inh -74, HP1b binding inh inconclusive (no result: BAZ2B block, KDM4E inh, L3MBTL1 inh)
COc1cccc(C2CC(c3cccc(NS(C)(=O)=O)c3)=NN2C(=O)c2ccccc2)c1OC (centres undefined)	KDM4E inh inconclusive
COc1ccc2cc(C(c3nnnn3CC3CCCO3)N3CCOCC3)c(=O)[nH]c2c1 (centres undefined)	KDM4E inh inconclusive (no result: PI5P4K alpha inh)
Cc1nc(C(=O)NNC(=O)c2ccc(C(F)(F)F)cc2)cs1	none
Nc1nc(CSC(=S)N2CCN(c3ccccc3)CC2)nc(Nc2ccc(F)cc2)n1	BAZ2B block inconclusive, JMJD2A Tudor inh 56µM, HP1b binding inh inconclusive
O=C(CCc1nc2sc3c(c2c(=O)[nH]1)CCCC3)N1CCN(c2ccccc2)CC1	BAZ2B block 56µM, PI5P4K alpha inh inconclusive (no result: KDM4E inh)
O=C(COc1ccc2ccccc2c1)Nc1ccc(Cc2ccncc2)cc1	BAZ2B block inconclusive, JMJD2A Tudor inh 79µM (no result: PI5P4K alpha inh)
CCC(C)[C@@H](N)C(=O)N/N=C/c1cccc2nccnc12 (some centres undefined)	BAZ2B block 79µM, JMJD2A Tudor inh 50µM, KDM4E inh inconclusive
O=c1c2c([nH]c3ccc(Br)cc13)CCCC2	none
CCOC(=O)c1ccc(NC(=O)CSc2nnc(CNC(=O)c3ccc(OC)cc3)n2CC)cc1	none (no result: KDM4E inh, PI5P4K alpha inh, L3MBTL1 inh)
Cc1cc(NC(=O)CSCC(=O)N(c2cccc(Cl)c2)C(C(=O)NC2CCCCC2)c2ccc(O)c(O)c2)no1 (centres undefined)	KDM4E inh 10µM, HP1b binding inh inconclusive
CC(C)(C)NC(=O)CN(C(=O)C(=O)Nc1ccc2c(c1)OCCO2)C(C)(C)C	none
O=C(NCCCNCCCNC(=O)c1ccccn1)c1ccccn1	none (no result: L3MBTL1 inh)
S=c1[nH]c2ccc(Cl)cc2s1	JMJD2A Tudor inh inconclusive, KDM4E inh 7.9µM, PI5P4K alpha inh -75
COc1ccc(N2CCN(C(=O)CCC(=O)N3CC(C)Oc4ccc(C)cc43)CC2)cc1 (centres undefined)	BAZ2B block 40µM, JMJD2A Tudor inh inconclusive (no result: KDM4E inh)
CCOc1ccc(C(=O)N/N=C(\c2ccccc2)c2ccccn2)cc1	BAZ2B block 79µM
O=C1N/C(=N/S(=O)(=O)c2ccccc2)S/C1=C/c1cccnc1	PI5P4K alpha inh -57
COc1ccc(-c2csc(Nc3ccc(S(N)(=O)=O)cc3)n2)cc1	BAZ2B block 50µM, PI5P4K alpha inh inconclusive (no result: L3MBTL1 inh)
COc1ccc(-c2coc3c(C)c4oc(=O)c(CCC(=O)O)c(C)c4cc23)cc1	BAZ2B block inconclusive, PI5P4K alpha inh inconclusive, HP1b binding inh inconclusive (no result: KDM4E inh, L3MBTL1 inh)
Oc1c(Cl)cc(Oc2cc(Cl)c(O)c(CN3CCOCC3)c2)cc1CN1CCOCC1	JMJD2A Tudor inh inconclusive, HP1b binding inh inconclusive (no result: BAZ2B block, KDM4E inh, L3MBTL1 inh)
CC1Cc2ccccc2N1C(=O)CN1C(=O)NC(C)(CCc2ccccc2)C1=O (centres undefined)	BAZ2B block inconclusive (no result: KDM4E inh, L3MBTL1 inh)
Oc1ccccc1/C=N/n1c(-c2ccccc2)n[nH]c1=S	BAZ2B block inconclusive, JMJD2A Tudor inh 25.1µM (no result: KDM4E inh, L3MBTL1 inh)
O=C(Nc1sc2c(c1C(=O)O)CCCCC2)c1ccccc1	BAZ2B block inconclusive, HP1b binding inh inconclusive
O=C(N/N=C/c1cccc2nccnc12)c1ccccc1O	BAZ2B block 28µM, KDM4E inh inconclusive, L3MBTL1 inh inconclusive
COc1ccc(Cn2c(=O)sc3ccccc3c2=O)cc1	none
COc1c(Br)cc(/C=N/n2c(-c3ccccc3)n[nH]c2=S)c(O)c1Br	JMJD2A Tudor inh inconclusive, PI5P4K alpha inh -55.1 (no result: KDM4E inh)
O=C(O)CCn1cc(/C=C2\SC(=S)NC2=O)c(-c2ccccc2)n1	PI5P4K alpha inh inconclusive (no result: BAZ2B block)
CC1=NOC2(C1)N(C)c1ccccc1C2(C)C (centres undefined)	KDM4E inh inconclusive (no result: PI5P4K alpha inh)
CCOc1nc(NC(=O)NS(=O)(=O)Oc2cccc(F)c2)nc(-c2ccccc2)n1	none (no result: KDM4E inh, PI5P4K alpha inh, L3MBTL1 inh)
O=C(Oc1c(Cl)cc(Cl)c2cccnc12)c1cccc([N+](=O)[O-])c1	BAZ2B block 28µM, JMJD2A Tudor inh inconclusive, KDM4E inh 14µM, L3MBTL1 inh inconclusive
COc1ccc(N2CCN(C(=O)c3ccc(NS(=O)(=O)c4ccc(F)c(F)c4)cc3)CC2)cc1	BAZ2B block 50µM, JMJD2A Tudor inh 89µM
